The results in this text go back to PubChem BioAssay (NCATS).

What all share (experiment): Primary qHTS to identify gynecologic anti-cancer compounds using libraries of approved drugs and bioactive compounds (AID 1345084); note: nearly all actives have a fitted effect of over 55% in size
On the technique in general: In qHTS, concentration-response curves come from the screen itself.

One assay has as its system C33A. The note with it: Gynecologic cancer cell panel viability, ATPlite luminescence, 48 h; series mostly up to 57.5 µM. Put shortly: (§1)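 Measured: luminescence after ATPlite addition (15 min, RT). Exposure: 48 h, 37 C, 5% CO2.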
A general note: ATP-based viability assays read luminescence as a measure of living cells.

The test system of the next assay is CAOV3. To be noted: Gynecologic cancer cell panel viability, ATPlite luminescence, 48 h; series mostly up to 57.5 µM. Put shortly:
as §1

Another assay has as its system CASKI. To be noted: Gynecologic cancer cell panel viability, ATPlite luminescence, 48 h; series mostly up to 57.5 µM. Put shortly: as §1
A further assay relates to Es-2. To be noted: Gynecologic cancer cell panel viability, ATPlite luminescence, 48 h; series mostly up to 57.5 µM. Put shortly:
as §1

For a further assay, the system named is HeLa. To be noted: Gynecologic cancer cell panel viability, ATPlite luminescence, 48 h; series mostly up to 57.5 µM. Put shortly:
as §1

A further assay has as its system Hek293T. The note with it: Gynecologic cancer cell panel viability, ATPlite luminescence, 48 h, control line for the selectivity index; series mostly up to 57.5 µM. A digest of the protocol: as §1
The subject of the next assay is JEG-3. To be noted: Gynecologic cancer cell panel viability, ATPlite luminescence, 48 h; series mostly up to 57.5 µM. Put shortly: as §1
In another assay the test system is OV90. The note with it: Gynecologic cancer cell panel viability, ATPlite luminescence, 48 h; series mostly up to 57.5 µM. Put shortly:
as §1

The subject of another assay is PA-1. The note with it: Gynecologic cancer cell panel viability, ATPlite luminescence, 48 h; series mostly up to 57.5 µM. A digest of the protocol:
as §1

In another assay the test system is Tov-21-G. To be noted: Gynecologic cancer cell panel viability, ATPlite luminescence, 48 h; series mostly up to 57.5 µM. A digest of the protocol:
as §1

Another assay deals with Tov112D. To be noted: Gynecologic cancer cell panel viability, ATPlite luminescence, 48 h; series mostly up to 57.5 µM. A digest of the protocol: as §1

Inconclusive results are not listed. Unmarked numbers belong to inactive results. Activity calls are given as the source filed them. Calls come from the whole dose curve; as a rule, active = well fitted cell-killing curve with a large enough effect; inconclusive = small, poorly fitted or top-dose-only effect, or effect the other way; inactive = flat fitted curve, though single readings scatter.
Potency is the fitted concentration of half-maximal effect.

Consider `C[C@H]1[C@@H](O)[C@H](O)C2[C@]3(C)C([C@@H](O)[C@H]4OC(=O)[C@@H]1[C@@]24C)[C@](C)(O)C=C[C@H]3O[C@@H]1O[C@H](CO)[C@@H](O)[C@H](O)[C@H]1O` (some centres not stated), for which the Potency result in the assay with C33A, with CAOV3, in the assay on Es-2, with HeLa, in the assay with Hek293T and with JEG-3 was “inactive” in each case. For the same molecule, the Potency entry with OV90, in the assay on PA-1, with Tov-21-G and in the assay with Tov112D was “inactive” each time. For the same molecule, in the assay on CASKI, the result was inactive.
In the case of `CCOC(=O)c1ccc(NC2CCCCC2)c(N)c1`, the Potency entry in the assay with C33A, with CAOV3, in the assay with Es-2, with HeLa, in the assay with Hek293T and in the assay on JEG-3 was “inactive” in each case. Further, the Potency result with OV90, in the assay on PA-1, with Tov-21-G and in the assay on Tov112D was “inactive” in each case. For the same molecule, the outcome in the assay on CASKI was inactive.
Consider `O=C(OC[C@H]1O[C@H](O[C@H]2CO[C@H](CO)[C@@H](O)[C@@H]2O)[C@H](O)[C@@H](O)[C@H]1O)c1ccccc1`, for which the Potency entry in the assay on C33A, in the assay with CAOV3, in the assay with Es-2, in the assay with HeLa, in the assay with Hek293T and in the assay on JEG-3 was “inactive” throughout. For the same molecule, the Potency entry in the assay with OV90, with PA-1, with Tov-21-G and in the assay with Tov112D was “inactive” throughout. Besides, the call in the assay on CASKI was inactive.
As for `CC1(C(=O)O)CCCC2(C)C3CCC4CC3(CCC12)CC4(O)CO` (configuration not stated), the Potency result in the assay on C33A, in the assay on CAOV3, in the assay with Es-2, with HeLa, in the assay with Hek293T and in the assay on JEG-3 was “inactive” in each case. For the same molecule, the Potency result in the assay on OV90, in the assay with PA-1, in the assay on Tov-21-G and in the assay on Tov112D was “inactive” in each case. For the same molecule, the outcome in the assay with CASKI was inactive.
For the molecule `CC1(C)CC[C@]2(C(=O)O)CC[C@]3(C)C(=CCC4[C@@]5(C)C[C@@H](O)[C@H](O)[C@@](C)(CO)C5[C@H](O)C[C@]43C)[C@@H]2C1` (some centres not stated), the Potency result with C33A, in the assay on CAOV3, with Es-2, in the assay on HeLa, in the assay on Hek293T and with JEG-3 was “inactive” each time. The Potency entry in the assay on OV90, in the assay on PA-1, in the assay with Tov-21-G and with Tov112D was “inactive” throughout. Besides, the result with CASKI was inactive.
As for `COc1cc(/C=C/C(=O)OCC2OC(OC3(CO)OC(CO)C(O)C3O)C(O)C(O)C2O)ccc1O` (configuration not stated), the Potency result in the assay on C33A, in the assay with CAOV3, in the assay with Es-2, in the assay on HeLa, in the assay on Hek293T and with JEG-3 was “inactive” throughout. Besides, the Potency entry in the assay with OV90, with PA-1, in the assay on Tov-21-G and in the assay on Tov112D was “inactive” each time. Moreover, the molecule was called inactive in the assay with CASKI.
As to `CC1=C[C@@H]2[C@H]3[C@@H]4O[C@@](C)(CC[C@H]4O)[C@H]3CC(=O)[C@]23C(=O)N[C@@H](CC(C)C)[C@@H]3[C@@H]1C`, the Potency entry with C33A, in the assay on CAOV3, in the assay on Es-2, in the assay with HeLa, in the assay with Hek293T and in the assay on JEG-3 was “inactive” throughout. For the same molecule, the Potency entry in the assay with OV90, with PA-1, with Tov-21-G and with Tov112D was “inactive” each time. Moreover, the call in the assay on CASKI was inactive.
Turning to `O=C1C[C@@]2(C(=O)N1)C(=O)N(Cc1ccc(Br)cc1F)C(=O)c1cccn12`, the Potency result in the assay on C33A, in the assay with CAOV3, with Es-2, in the assay on HeLa, with Hek293T and in the assay on JEG-3 was “inactive” throughout. Moreover, the Potency entry in the assay on OV90, in the assay on PA-1, in the assay on Tov-21-G and with Tov112D was “inactive” in each case. In the assay with CASKI, the result was inactive.
For `C#CCCCn1cc(-c2cccc3c2N[C@@H](C)CC(=O)N3)cn1`, the Potency entry in the assay with C33A, in the assay on CAOV3, with Es-2, in the assay with Hek293T, in the assay with JEG-3 and with OV90 was “inactive” each time. Also, the Potency entry in the assay on PA-1, in the assay with Tov-21-G and in the assay with Tov112D was “inactive” in each case. Moreover, the call in the assay with CASKI was inactive. Also, the Potency with HeLa was 28.2 µM (active).
Take `CCC(C)C1NC(=O)C2C(C)CCN2C(=O)C(CC(O)CO)OC(=O)CCNC(=O)C(C)N(C)C(=O)C(C(C)C)N(C)C1=O` (configuration not stated): the Potency entry in the assay with C33A, in the assay on CAOV3, with Es-2, with HeLa, with Hek293T and in the assay with JEG-3 was “inactive” throughout. The Potency result in the assay on OV90, in the assay with PA-1, in the assay on Tov-21-G and in the assay with Tov112D was “inactive” throughout. For the same molecule, the outcome in the assay with CASKI was inactive.
As for `C=C1CC23CC1CCC2C12OC(=O)C(C)(C(O)C(O)C1O)C2C3C(=O)O` (configuration not stated), the Potency entry in the assay with C33A, in the assay with CAOV3, in the assay on Es-2, in the assay with HeLa, in the assay on Hek293T and in the assay on JEG-3 was “inactive” each time. Besides, the Potency result in the assay with OV90, in the assay with PA-1, in the assay on Tov-21-G and with Tov112D was “inactive” throughout. Further, in the assay on CASKI, the call was inactive.
With `Cc1c(C)c(NCC(=O)N(C)C2CCN(Cc3ccc(C(N)=O)cc3)CC2)c(C)c(C)c1N`, the Potency result in the assay with C33A, with CAOV3, with Es-2, with HeLa, in the assay with Hek293T and in the assay with JEG-3 was “inactive” throughout. Further, the Potency result in the assay with OV90, with PA-1, in the assay on Tov-21-G and in the assay on Tov112D was “inactive” in each case. The call with CASKI was inactive.
Consider `CC/C=C/C=C/C1(C)OC(CC(CO)OC)=CC1=O` (configuration not stated), for which the Potency entry in the assay on C33A, with CAOV3, with Es-2, in the assay with HeLa, with Hek293T and with JEG-3 was “inactive” in each case. The Potency result in the assay on OV90, with PA-1, in the assay on Tov-21-G and in the assay on Tov112D was “inactive” each time. Also, in the assay with CASKI, the molecule was called inactive.
With `CC1=CC[C@@]2(C)CC[C@@](O)(C(C)C)[C@@H]2[C@@H](O)C1`, the Potency entry in the assay on C33A, in the assay on CAOV3, with Es-2, with HeLa, in the assay on Hek293T and in the assay with JEG-3 was “inactive” throughout. The Potency entry in the assay with OV90, in the assay on PA-1, in the assay with Tov-21-G and in the assay on Tov112D was “inactive” in each case. In addition, the call in the assay with CASKI was inactive.
Consider `CC(C)/C=C1/NC(=O)C(C(C)C)n2c1nc1c(O)cccc1c2=O` (configuration not stated), for which the Potency result in the assay on C33A, in the assay on CAOV3, in the assay on Es-2, in the assay on HeLa, in the assay with Hek293T and in the assay with JEG-3 was “inactive” in each case. Further, the Potency entry with OV90, in the assay with PA-1, in the assay with Tov-21-G and in the assay with Tov112D was “inactive” throughout. For the same molecule, in the assay on CASKI, the call was inactive.
Take `C[C@]1(O)CC[C@@H]2C(C(=O)O)=CO[C@@H](O[C@@H]3O[C@H](COC(=O)/C=C/c4ccc(O)c(O)c4)[C@@H](O)[C@H](O)[C@H]3O)[C@@H]21`: the Potency entry with C33A, in the assay on CAOV3, in the assay on Es-2, in the assay with HeLa, in the assay with Hek293T and in the assay with JEG-3 was “inactive” in each case. In addition, the Potency result in the assay on OV90, in the assay on PA-1, in the assay on Tov-21-G and in the assay with Tov112D was “inactive” in each case. For the same molecule, the molecule was classed as inactive in the assay with CASKI.
Consider `COC(=O)C1=CO[C@@H](O[C@@H]2O[C@H](CO)[C@@H](O)[C@H](O)[C@H]2O)[C@@H]2C(C)CC(=O)[C@]12O` (some centres not stated), for which the Potency entry in the assay on C33A, in the assay with CAOV3, in the assay on Es-2, in the assay with HeLa, in the assay with Hek293T and in the assay on JEG-3 was “inactive” throughout. The Potency result in the assay on OV90, in the assay with PA-1, in the assay with Tov-21-G and with Tov112D was “inactive” each time. The outcome in the assay on CASKI was inactive.
